Six compounds from ChEMBL document CHEMBL2218924, “A broad activity screen in support of a chemogenomic map for kinase signalling research and drug discovery” (Biochem J, 2013) can be followed below.

Test [1] deals with Mitogen-activated protein kinase 11 (Homo sapiens) (UniProt Q15759). The note with it: at 1 µM.
Test [2] shares this target. As to conditions: at 10 µM.
The target in test [3] is T1, Mitogen-activated protein kinase 13 (Homo sapiens) (UniProt O15264).
T1 sequence (whole entry): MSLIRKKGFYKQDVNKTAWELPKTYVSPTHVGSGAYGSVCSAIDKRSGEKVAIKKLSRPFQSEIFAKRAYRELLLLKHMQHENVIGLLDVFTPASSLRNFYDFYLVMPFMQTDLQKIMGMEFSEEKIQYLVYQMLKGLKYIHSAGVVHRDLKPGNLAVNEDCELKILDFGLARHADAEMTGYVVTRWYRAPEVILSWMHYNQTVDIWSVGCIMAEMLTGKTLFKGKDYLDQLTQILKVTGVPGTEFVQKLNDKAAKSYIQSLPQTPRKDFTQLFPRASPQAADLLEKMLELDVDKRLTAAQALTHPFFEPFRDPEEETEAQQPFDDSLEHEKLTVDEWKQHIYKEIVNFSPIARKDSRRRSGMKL
The note with it: at 1 µM.

The target in test [4] is T1, Mitogen-activated protein kinase 13 (Homo sapiens). The note with it: at 10 µM.
The target in test [5] is T2, Serine/threonine-protein kinase Sgk1 (Homo sapiens) (UniProt O00141).
T2 sequence (whole entry): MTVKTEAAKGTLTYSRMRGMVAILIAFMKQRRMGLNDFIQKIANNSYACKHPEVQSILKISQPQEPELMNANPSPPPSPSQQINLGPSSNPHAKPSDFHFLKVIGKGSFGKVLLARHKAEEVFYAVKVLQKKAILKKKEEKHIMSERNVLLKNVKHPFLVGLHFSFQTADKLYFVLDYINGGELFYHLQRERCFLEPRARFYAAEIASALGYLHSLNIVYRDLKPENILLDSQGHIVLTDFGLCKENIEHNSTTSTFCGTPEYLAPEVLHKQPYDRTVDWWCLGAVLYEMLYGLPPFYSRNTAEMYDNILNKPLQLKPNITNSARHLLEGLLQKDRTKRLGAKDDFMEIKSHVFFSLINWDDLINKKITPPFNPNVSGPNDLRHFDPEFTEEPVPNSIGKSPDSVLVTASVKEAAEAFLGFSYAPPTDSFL
As to conditions: at 1 µM.

The target in test [6] is T2, Serine/threonine-protein kinase Sgk1 (Homo sapiens). As to conditions: at 10 µM.
The target of test [7] is T3, Serine/threonine-protein kinase Sgk2 (Homo sapiens) (UniProt Q9HBY8).
T3 sequence (whole entry): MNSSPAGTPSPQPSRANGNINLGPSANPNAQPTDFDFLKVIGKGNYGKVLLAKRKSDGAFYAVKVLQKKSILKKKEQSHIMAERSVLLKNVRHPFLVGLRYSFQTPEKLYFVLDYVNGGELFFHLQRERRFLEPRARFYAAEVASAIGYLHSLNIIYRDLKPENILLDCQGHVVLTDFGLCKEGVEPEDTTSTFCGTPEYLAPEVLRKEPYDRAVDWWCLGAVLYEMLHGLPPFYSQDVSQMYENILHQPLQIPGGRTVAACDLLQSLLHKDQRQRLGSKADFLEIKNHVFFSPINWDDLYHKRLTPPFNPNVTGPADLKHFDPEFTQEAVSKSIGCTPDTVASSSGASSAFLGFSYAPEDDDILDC
As to conditions: at 1 µM.

Test [8] addresses T3, Serine/threonine-protein kinase Sgk2 (Homo sapiens). As to conditions: at 10 µM.
Test [9] addresses T4, Serine/threonine-protein kinase Sgk3 (Homo sapiens) (UniProt Q96BR1).
T4 sequence (whole entry): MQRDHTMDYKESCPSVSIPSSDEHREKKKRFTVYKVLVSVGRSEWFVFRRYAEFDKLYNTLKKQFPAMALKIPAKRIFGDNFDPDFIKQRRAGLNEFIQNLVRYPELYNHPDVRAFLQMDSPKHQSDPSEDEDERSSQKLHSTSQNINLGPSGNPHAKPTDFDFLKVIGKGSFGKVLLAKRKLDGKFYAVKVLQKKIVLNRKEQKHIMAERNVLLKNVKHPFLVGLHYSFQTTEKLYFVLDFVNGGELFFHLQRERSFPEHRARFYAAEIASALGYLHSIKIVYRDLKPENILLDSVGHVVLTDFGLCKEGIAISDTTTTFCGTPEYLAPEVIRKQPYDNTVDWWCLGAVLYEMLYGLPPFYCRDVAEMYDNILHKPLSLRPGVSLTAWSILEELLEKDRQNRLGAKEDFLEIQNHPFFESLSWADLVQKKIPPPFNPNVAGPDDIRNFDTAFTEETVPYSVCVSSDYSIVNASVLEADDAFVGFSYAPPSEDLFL
As to conditions: at 10 µM.

In test [10] the target is Serine/threonine-protein kinase SIK1 (Homo sapiens) (UniProt P57059). As to conditions: at 1 µM.
Test [11] has the same target. As to conditions: at 10 µM.
The target of test [12] is SRSF protein kinase 1 (Homo sapiens) (UniProt Q96SB4). The note with it: at 1 µM.
The target is the same in test [13]. As to conditions: at 10 µM.
The target in test [14] is SRSF protein kinase 2 (Homo sapiens) (UniProt P78362). The note with it: at 1 µM.
Test [15] shares this target. The note with it: at 10 µM.
The target in test [16] is Serine/threonine-protein kinase 33 (Homo sapiens) (UniProt Q9BYT3). As to conditions: at 1 µM.
Test [17] has the same target. The note with it: at 10 µM.
For test [18], the target named is Serine/threonine-protein kinase PLK2 (Homo sapiens) (UniProt Q9NYY3). The note with it: at 1 µM.
For test [19] the target is unchanged. As to conditions: at 10 µM.
For test [20], the target named is Tyrosine-protein kinase SYK (Homo sapiens) (UniProt P43405). The note with it: at 1 µM.

SRSF protein kinase 1 (Homo sapiens), sequence (Q96SB4 whole entry): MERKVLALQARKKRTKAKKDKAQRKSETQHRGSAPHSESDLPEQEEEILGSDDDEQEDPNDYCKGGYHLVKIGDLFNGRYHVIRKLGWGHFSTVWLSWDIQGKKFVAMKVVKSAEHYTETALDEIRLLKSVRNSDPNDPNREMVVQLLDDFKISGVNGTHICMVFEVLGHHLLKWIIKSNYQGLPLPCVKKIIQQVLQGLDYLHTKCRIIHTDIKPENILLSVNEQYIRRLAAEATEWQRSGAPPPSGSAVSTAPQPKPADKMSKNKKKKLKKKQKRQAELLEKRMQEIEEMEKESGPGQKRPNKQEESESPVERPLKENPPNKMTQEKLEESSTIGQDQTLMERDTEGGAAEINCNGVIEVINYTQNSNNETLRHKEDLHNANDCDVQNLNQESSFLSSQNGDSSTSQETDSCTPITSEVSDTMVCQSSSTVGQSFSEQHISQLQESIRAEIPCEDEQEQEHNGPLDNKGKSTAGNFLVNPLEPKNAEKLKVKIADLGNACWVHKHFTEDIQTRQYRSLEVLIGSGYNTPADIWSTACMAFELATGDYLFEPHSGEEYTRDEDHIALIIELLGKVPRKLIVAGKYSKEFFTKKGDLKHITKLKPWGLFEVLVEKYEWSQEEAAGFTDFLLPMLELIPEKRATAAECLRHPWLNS
SRSF protein kinase 2 (Homo sapiens), sequence (P78362 whole entry, looked up): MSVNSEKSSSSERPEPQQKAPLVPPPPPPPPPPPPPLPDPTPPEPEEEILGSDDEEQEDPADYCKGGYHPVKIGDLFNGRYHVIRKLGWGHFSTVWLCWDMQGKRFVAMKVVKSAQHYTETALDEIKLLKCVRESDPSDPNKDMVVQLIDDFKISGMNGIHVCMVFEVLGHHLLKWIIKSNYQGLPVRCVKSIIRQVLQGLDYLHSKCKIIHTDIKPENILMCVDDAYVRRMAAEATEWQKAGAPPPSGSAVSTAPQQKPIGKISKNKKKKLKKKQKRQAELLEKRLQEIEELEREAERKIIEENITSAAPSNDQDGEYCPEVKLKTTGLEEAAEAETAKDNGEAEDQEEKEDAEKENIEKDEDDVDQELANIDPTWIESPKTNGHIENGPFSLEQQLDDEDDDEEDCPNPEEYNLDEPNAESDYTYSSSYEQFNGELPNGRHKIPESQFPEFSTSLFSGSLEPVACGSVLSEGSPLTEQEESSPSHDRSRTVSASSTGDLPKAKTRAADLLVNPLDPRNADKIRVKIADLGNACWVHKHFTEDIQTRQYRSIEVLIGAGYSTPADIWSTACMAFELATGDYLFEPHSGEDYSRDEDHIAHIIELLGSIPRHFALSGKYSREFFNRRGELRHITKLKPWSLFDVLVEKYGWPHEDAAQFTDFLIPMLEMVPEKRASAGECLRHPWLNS
Serine/threonine-protein kinase SIK1 (Homo sapiens), sequence (P57059 whole entry): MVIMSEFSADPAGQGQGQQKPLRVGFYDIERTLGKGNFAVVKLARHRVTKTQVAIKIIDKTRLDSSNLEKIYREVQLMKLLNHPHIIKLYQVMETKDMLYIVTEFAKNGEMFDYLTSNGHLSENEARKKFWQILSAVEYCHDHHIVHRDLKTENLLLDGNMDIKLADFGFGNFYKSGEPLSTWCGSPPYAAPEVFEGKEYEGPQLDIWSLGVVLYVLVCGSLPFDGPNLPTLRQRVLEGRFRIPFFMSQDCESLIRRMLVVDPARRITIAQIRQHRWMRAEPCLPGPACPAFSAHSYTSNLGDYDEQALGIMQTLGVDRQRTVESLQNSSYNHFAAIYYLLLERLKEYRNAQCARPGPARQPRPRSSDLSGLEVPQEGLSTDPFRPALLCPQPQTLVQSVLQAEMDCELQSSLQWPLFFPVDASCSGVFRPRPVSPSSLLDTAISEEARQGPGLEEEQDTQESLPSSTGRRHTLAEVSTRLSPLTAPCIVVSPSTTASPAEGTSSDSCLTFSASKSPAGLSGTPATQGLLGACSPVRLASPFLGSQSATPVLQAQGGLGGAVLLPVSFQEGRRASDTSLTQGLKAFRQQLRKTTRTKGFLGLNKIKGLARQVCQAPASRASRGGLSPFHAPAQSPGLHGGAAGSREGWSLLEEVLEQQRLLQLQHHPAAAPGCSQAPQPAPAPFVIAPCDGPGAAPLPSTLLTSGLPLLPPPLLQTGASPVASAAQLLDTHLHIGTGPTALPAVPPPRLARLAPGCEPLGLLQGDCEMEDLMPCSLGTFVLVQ
Mitogen-activated protein kinase 11 (Homo sapiens), sequence (Q15759 whole entry): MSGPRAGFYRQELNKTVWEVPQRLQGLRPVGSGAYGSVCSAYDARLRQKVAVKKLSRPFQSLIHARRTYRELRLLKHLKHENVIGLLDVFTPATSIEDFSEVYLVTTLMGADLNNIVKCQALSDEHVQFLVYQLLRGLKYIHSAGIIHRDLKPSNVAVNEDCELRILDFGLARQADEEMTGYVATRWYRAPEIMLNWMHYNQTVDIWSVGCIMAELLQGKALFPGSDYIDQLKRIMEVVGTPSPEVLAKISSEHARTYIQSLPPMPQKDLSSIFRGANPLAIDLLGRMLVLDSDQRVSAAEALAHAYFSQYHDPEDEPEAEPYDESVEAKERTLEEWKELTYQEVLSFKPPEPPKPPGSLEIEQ
Serine/threonine-protein kinase 33 (Homo sapiens), sequence (Q9BYT3 whole entry, looked up): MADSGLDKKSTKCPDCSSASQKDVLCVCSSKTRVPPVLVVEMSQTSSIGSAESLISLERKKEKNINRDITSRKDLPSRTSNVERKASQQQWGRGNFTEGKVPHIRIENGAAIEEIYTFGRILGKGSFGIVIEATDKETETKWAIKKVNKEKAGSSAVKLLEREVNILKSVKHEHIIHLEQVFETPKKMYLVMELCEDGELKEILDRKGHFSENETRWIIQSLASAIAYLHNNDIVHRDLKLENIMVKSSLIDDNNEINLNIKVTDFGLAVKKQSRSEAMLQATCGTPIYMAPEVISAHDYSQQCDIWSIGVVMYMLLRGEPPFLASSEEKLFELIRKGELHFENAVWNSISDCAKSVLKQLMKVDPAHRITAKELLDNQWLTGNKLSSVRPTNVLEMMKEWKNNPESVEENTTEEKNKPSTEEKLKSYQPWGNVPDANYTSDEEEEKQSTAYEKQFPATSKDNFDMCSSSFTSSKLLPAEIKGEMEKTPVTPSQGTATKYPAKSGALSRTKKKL
Serine/threonine-protein kinase PLK2 (Homo sapiens), sequence (Q9NYY3 whole entry, looked up): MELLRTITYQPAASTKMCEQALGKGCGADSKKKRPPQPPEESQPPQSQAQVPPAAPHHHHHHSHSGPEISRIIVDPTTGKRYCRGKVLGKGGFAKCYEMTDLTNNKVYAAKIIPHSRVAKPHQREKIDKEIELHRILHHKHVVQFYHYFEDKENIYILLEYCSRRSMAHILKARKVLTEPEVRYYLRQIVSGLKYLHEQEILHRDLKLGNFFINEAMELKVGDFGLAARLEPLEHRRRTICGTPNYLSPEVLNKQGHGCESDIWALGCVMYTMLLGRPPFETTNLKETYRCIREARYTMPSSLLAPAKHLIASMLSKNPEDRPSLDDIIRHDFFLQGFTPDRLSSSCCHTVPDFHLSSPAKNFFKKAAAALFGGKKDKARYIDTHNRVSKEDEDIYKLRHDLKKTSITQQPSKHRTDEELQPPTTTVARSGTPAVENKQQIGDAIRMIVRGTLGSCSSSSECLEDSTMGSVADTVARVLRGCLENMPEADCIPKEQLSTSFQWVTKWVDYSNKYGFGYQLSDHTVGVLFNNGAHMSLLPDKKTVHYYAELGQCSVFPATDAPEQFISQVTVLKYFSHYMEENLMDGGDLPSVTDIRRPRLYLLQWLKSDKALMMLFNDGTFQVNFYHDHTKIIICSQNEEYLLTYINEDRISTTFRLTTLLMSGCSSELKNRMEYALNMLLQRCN

For the compound `O=c1cc(-c2cccc3c2Sc2ccccc2S3)oc(N2CCOCC2)c1`, the residual activity in test [1] amounted to 111%; in test [2] it was 109%; in test [3] it was 107%; in test [4], 105%; in test [5], 103%; in test [6], 100%. Moreover, the residual activity in [7] came out at 91%; in test [8], 72%; in test [9], 78%; in [10], 137%; in test [11], 83%; in [12], 101%. For the same compound, the residual activity in test [13] turned out to be 83%; in test [14], 107%; in [15] it was 91%; in [16], 97%; in test [17], 87%; in [18], 93%. Also, the residual activity worked out at 96% in test [19] and 104% in [20].
Consider `CC[n+]1c(/C=C/N(C)c2ccccc2)n(-c2ccccc2)c2ccc(-c3nc4ccccc4s3)cc21`, for which the residual activity in test [1] came out at 107%; in test [2] it was 101%; in [3], 105%; in test [4] it was 97%; in [5], 118%; in test [6], 65%. Moreover, the residual activity in test [7] came to 109%; in test [8], 80%; in test [9], 69%; in test [10], 115%; in [11] it was 125%; in test [12], 114%. Besides, the residual activity in test [13] was found to be 124%; in [14], 106%; in test [15], 99%; in test [16] it was 89%; in test [17], 82%; in test [18], 91%. The residual activity in test [19] worked out at 95%; in test [20], 103%.
With `CO[C@H]1C[C@@H]2CC[C@@H](C)[C@@](O)(O2)C(=O)C(=O)N2CCCC[C@H]2C(=O)O[C@H]([C@H](C)C[C@@H]2CC[C@@H](O)[C@H](OC)C2)CC(=O)[C@H](C)/C=C(\C)[C@@H](O)[C@@H](OC)C(=O)[C@H](C)C[C@H](C)/C=C/C=C/C=C/1C`, the residual activity worked out at 97% in test [1]; 103% in test [2]; 110% in test [3]; 95% in test [4]; 93% in [5]; 213% in [6]. Moreover, the residual activity in test [7] worked out at 124%; in test [8], 149%; in test [9], 148%; in [10] it was 101%; in [11], 81%; in test [12] it was 103%. Further, the residual activity in test [13] stood at 108%; in test [14], 99%; in test [15], 92%; in [16], 92%; in [17] it was 107%; in [18], 104%. The residual activity was determined as 103% in test [19] and 106% in [20].
In the case of `CC(C)n1cnc2/c(=N/c3cccc(Cl)c3)nc(NCCO)[nH]c21`, the residual activity in test [1] was 101%; in test [2] it was 94%; in test [3] it was 103%; in [4], 99%; in [5], 89%; in test [6], 110%. The residual activity in [7] is 105%; in test [8], 83%; in [9], 82%; in [10], 90%; in [11], 28%; in test [12] it was 41%. In addition, the residual activity in [13] was -2%; in test [14], 27%; in [15], 2%; in [16], 78%; in test [17], 28%; in test [18], 61%. Moreover, the values for the residual activity in test [19] and in test [20] were 22% and 79%, respectively.
In the case of `Nc1ccc2ncnc(NCCc3ccc(Oc4ccccc4)cc3)c2c1`, the residual activity in test [1] amounted to 107%; in [2] it was 101%; in [3] it was 112%; in [4], 96%; in [5] it was 88%; in test [6], 125%. Further, the residual activity was 110% in test [7]; 74% in test [8]; 86% in test [9]; 112% in [10]; 75% in test [11]; 117% in [12]. Further, the residual activity in test [13] turned out to be 114%; in [14] it was 114%; in test [15] it was 70%; in [16] it was 104%; in test [17] it was 91%; in test [18], 106%. Also, the residual activity in [19] was determined as 104%; in [20] it was 93%.
On to `CC#CC(=O)Nc1cc2c(Nc3ccc(F)c(Cl)c3)ncnc2cn1`, for which the residual activity was found to be 90% in test [1]; 86% in test [2]; 107% in [3]; 96% in test [4]; 95% in [5]; 106% in test [6]. In addition, the residual activity in test [7] turned out to be 100%; in test [8], 77%; in test [9] it was 88%; in [10] it was 81%; in [11], 77%; in test [12], 91%. Also, the residual activity was found to be 100% in test [13]; 88% in test [14]; 88% in test [15]; 94% in [16]; 98% in test [17]; 97% in test [18]. Further, the residual activity is 93% in test [19] and 117% in test [20].
